Anthrax LF prot = Bacillus anthracis LF protease inhibitors, primary screen, biochemical, multiplex microsphere, MLPCN library; actives 0.12% (n = 360,000); Lethal factor (Bacillus anthracis), P15917; inhibition, % at 10 µM; AID 588501, 2011; multiplex microsphere protease cleavage assay; also: plate controls were buffer without enzyme for full effect and enzyme alone for no effect
Target sequence (P15917 whole entry, looked up): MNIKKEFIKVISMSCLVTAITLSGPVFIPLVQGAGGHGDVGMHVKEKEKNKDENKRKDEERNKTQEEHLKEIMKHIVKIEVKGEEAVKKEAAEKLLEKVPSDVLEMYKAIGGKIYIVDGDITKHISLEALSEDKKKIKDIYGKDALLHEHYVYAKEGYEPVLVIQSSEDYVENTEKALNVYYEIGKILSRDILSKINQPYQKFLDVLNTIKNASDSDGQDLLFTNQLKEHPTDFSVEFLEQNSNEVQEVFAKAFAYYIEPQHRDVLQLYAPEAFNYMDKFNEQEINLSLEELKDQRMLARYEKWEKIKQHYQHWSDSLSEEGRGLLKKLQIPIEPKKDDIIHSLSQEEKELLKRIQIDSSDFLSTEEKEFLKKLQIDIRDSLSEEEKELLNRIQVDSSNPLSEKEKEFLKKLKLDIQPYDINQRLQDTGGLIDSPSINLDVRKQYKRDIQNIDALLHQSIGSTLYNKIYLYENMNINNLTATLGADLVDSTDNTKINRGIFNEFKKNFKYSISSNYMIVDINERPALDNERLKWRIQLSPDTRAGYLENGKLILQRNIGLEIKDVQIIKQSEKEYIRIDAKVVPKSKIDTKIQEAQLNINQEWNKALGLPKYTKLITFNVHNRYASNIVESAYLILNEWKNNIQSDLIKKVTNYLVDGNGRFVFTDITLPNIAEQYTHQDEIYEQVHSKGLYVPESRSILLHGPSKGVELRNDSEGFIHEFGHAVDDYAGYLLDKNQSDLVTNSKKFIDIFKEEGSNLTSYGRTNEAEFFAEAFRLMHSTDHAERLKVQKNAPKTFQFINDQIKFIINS
MazF activator = activators of E. coli MazEF toxin-antitoxin RNase, primary screen, biochemical, fluorescence, uHTS. Endoribonuclease toxin MazF (Escherichia coli (strain K12)), P0AE70. FAM/BHQ RNA-DNA oligo cleavage fluorescence, 5 h. activation, % at 20 µM. actives 0.32% (n = 350,000); in the data active = activation above about 50%
BoNT-F LC inh = BoNT/F light chain protease inhibitors, primary screen, biochemical, flow cytometry, MLPCN library; Botulinum neurotoxin type F light chain protease (Clostridium botulinum); inhibition, % at 10 µM; actives 0.22% (n = 360,000); AID 588497, 2011; Multiplex microsphere protease cleavage assay; in the data active = inhibition above about 35%, passing the limit was not always enough; inconclusive = no clear call, values can overlap the other calls; also: plate controls were buffer without enzyme for full effect and enzyme alone for no effect
BoNT A protease = BoNT/A light chain protease inhibitors, primary screen, biochemical, flow cytometry, MLPCN library; actives 0.17% (n = 360,000); inhibition, % at 10 µM; multiplex microsphere protease substrate cleavage; also: plate controls were buffer without enzyme for full effect and enzyme alone for no effect
Autofluor counter = compound fluorescence in toxin protease inhibitor counterscreen. AID 624483. fluorescence intensity (concentration not given with the values). compound autofluorescence counterscreen, microsphere flow cytometry; active compounds read high. actives 3.1% (n = 360,000); in the data active = fluorescence intensity above about 16000; inconclusive = no clear call, values can overlap the other calls
Numbers without * were called inactive; ? = inconclusive; . = no result shown. Shown are actives, neighbours in structure and some others; about 3.6% of the full set was active somewhere. Rule as the data show it, unless noted: active = inhibition above about 30%; inconclusive = no clear call, values can overlap the other calls; inactive = below that.

SMILES	Anthrax LF prot	MazF activator	BoNT-F LC inh	BoNT A protease	Autofluor counter
CCn1c(COc2ccccc2)nnc1SCC(=O)CC(=O)Nc1ccccc1OC	-1	1	2	2	21864*
Cc1ccc(S(=O)(=O)N2CC3=C(C2)C2CC2(C)C3)cc1 (stereo not given)	-2	.	7	0	6104
O=C(O)CCc1ccc(-c2ccc(Br)cc2)o1	-1	-13	-3	?	23745*
N#Cc1sc2nc(C3CC3)cc(-c3ccc(Cl)cc3)c2c1N	0	0	-4	6	1998
COc1cccc(C(=O)C2CN(c3ccccc3)CC2c2ccc(Cl)cc2)c1 (stereo not given)	-4	-10	-5	-2	21602*
CC(C)CNC(=O)COC(=O)c1c2c(nc3ccccc13)/C(=C/c1cccs1)CC2	24	-45	18	31*	8338
CCOc1ccc(/C(O)=C2\C(=O)C(=O)N(CCOCCO)C2c2ccccc2OC)cc1 (stereo not given)	-1	0	-2	?	23386*
Cc1cccc(Cn2cc(/C=C/[N+](=O)[O-])c3ccccc32)c1	15	-16	20	28	8917
COc1ccc(-c2[nH]ncc2Oc2ccccc2OC)c(O)c1	-6	-2	-8	-4	24038*
CCOc1cc(C2c3c(n[nH]c3C)C(=O)N2c2ccc(Br)cc2)ccc1O (stereo not given)	-7	4	51*	0	3428
COC(=O)c1sc2ncccc2c1OCc1c(Cl)cccc1Cl	2	-19	1	2	19174*
CN(C)c1nc(NS(=O)(=O)c2ccc(Cl)cc2)nc(N(C)C)n1	-3	4	-3	0	16435*
CC(C)(C)N(Cc1ccccc1)C(=O)CSc1nnc(CNc2ccc(F)cc2)o1	-10	-1	13	10	17024*
Cc1cccn2c(=O)c3cc(C#N)c(=O)n(Cc4cccnc4)c3nc12	.	12	.	.	.
CCOC(=O)[C@H]1[C@H]2COc3ccc(Br)cc3[C@H]2N2C(=O)CN(Cc3ccc(Cl)cc3)C(=O)[C@@]12C	1	-10	-4	0	3618
COc1ccccc1OCC(=O)Nc1ccc(Cl)cc1C(=O)c1ccccc1	-3	-4	-1	-2	23660*
CCN(CC)CCn1c(=O)n(-c2ccc(Cl)cc2)c(=O)c2c3c(sc21)CN(C)CC3	-16	660*	?	2	5059
CCOC(=O)C1CCCN(C(=O)C(C)Oc2ccc(Cl)cc2Cl)C1 (stereo not given)	1	-1	4	?	22441*
O=C(O)CC(CC(=O)NCC(O)c1ccccc1)c1ccccc1 (stereo not given)	13	7	7	0	3485
C/C(=N\Nc1cc(-c2ccccc2)nc(-c2ccc(Br)cc2)n1)c1cccc(N)c1	-5	-1	-13	-6	17624*
C[C@H](NC(=O)NCc1cccs1)C(=O)O	3	6	7	3	21235*
CCCCN(C(=O)CCCc1nc2ccccc2s1)c1c(N)n(CC(C)C)c(=O)[nH]c1=O	-5	3	-8	0	3895
CCOc1cc(C(=O)OCC(=O)c2c(N)n(C)c(=O)n(C)c2=O)cc(OCC)c1OCC	2	-2	2	1	22161*
Cc1ccc(NC(=O)c2noc3c2CCCCC3)cc1	0	6	-1	1	22657*
COCCCn1c(SCC(=O)N2CCCCC2C)nnc1-c1ccco1 (stereo not given)	-3	3	1	0	16205*
SMILES	Anthrax LF prot	MazF activator	BoNT-F LC inh	BoNT A protease	Autofluor counter
O=C(Cc1ccc(-c2ccccc2)cc1)Nc1ncccc1O	-3	-5	14	2	4126
Cc1cc2oc(=O)cc(Cn3ncc(Cl)c(Cl)c3=O)c2cc1Cl	-1	14	-3	0	2776
O=C1C(c2ccc(F)cc2)N(Cc2ccc3c(c2)OCO3)C(=O)CN1C1CCCCC1 (stereo not given)	-6	1	-1	-1	20863*
COCCCNC(=O)c1c(NC(=O)c2ccco2)n(Cc2ccccc2)c2nc3ccccc3nc12	12	-2	10	20	2513
CCOC(=O)N1CCN(C(=O)c2cnn3c(C)c(Cc4ccc(C)cc4)c(C)nc23)CC1	0	-7	1	?	23293*
O=S(=O)(/N=C(\Sc1ccccc1)c1ccccc1)c1ccc(Cl)cc1	-5	-5	-19	-1	12569
O=C(NCCCCCCNC(=O)C1CCCC1)C1CCCC1	-3	5	0	?	21472*
O=C(Nc1c(Cl)cccc1Cl)c1cc(=O)n(Cc2ccccc2)c(=O)[nH]1	2	-2	-1	?	21337*
O=C(CNC(=O)C1COc2ccccc2O1)N/N=C\c1ccc(Br)cc1 (stereo not given)	-4	-1	-1	1	3932
CCn1cc([N+](=O)[O-])c(C(=O)Nc2ccc(Cn3nc(C)cc3C)cc2)n1	-2	10	-7	0	10112
COc1ccc(NC(=O)c2cc(-c3ccccc3)on2)cc1OC	-9	9	-13	0	4093
COc1cc2cc3c(N)c(C(=O)NCc4ccco4)sc3nc2cc1OC	2	3	1	3	3007
O=[N+]([O-])c1ccccc1CNCCCCCO	1	-3	-7	-1	3561
CCn1c(SCC(=O)Nc2ccccc2Br)nnc1-c1cnccn1	-3	8	-7	0	5985
CC(C)(C(=O)N1CCC1(C)C(=O)NS(=O)(=O)c1cccc(Cl)c1)c1ccccc1 (stereo not given)	-7	.	7	0	2832
COc1ccc(-c2ccc(-c3nnn(CC(C)=O)n3)cc2)cc1	-3	0	1	1	22673*
CCOC(=O)c1nn(-c2ccc(F)cc2)cc1O	2	2	-1	0	3932
CN(CC(=O)NCc1ccccc1Cl)S(=O)(=O)c1ccc2c(c1)n(C)c(=O)c(=O)n2C	2	10	-17	-7	8388
CCn1ccc(C(=O)Nc2ccc3c(c2)CCC3)n1	5	-4	1	4	5207
COc1cc(-c2nnc(COc3ccc4ccccc4c3)o2)cc(OC)c1OC	-1	6	2	2	22472*
CCOc1ccc2nc(Nc3nc(CSc4nnnn4-c4ccccc4)cc(=O)[nH]3)nc(C)c2c1	3	-76	1	?	20506*
Cc1ccc(-c2noc(CN(C(=O)C(c3ccccc3)c3ccccc3)C(C)C)n2)cc1	-4	4	-7	-2	23813*
CCOC(=O)[C@]12CCCC=C1N(Cc1ccc(Cl)cc1Cl)C(=O)[C@H](CC(=O)N1CCN(C(=O)c3ccco3)CC1)C2	0	.	1	0	6210
N#Cc1ccc(-c2ccc(F)cc2)nc1Oc1ccc(F)cc1	-3	0	1	2	21827*
CC(C)NC(=NCc1ccc(Cl)cc1Cl)Nc1ccccc1	0	7	-7	0	3605
Nc1ncnc2nc(SCC(=O)N3CCN(c4ccccc4)CC3)[nH]c12	-12	-13	19	?	17350*
CC1(C)CC(=O)C(N=Nc2cccc(F)c2C#N)=C(O)C1	-8	3	5	0	5823
N#C/C(=C\c1cn(CCOc2ccccc2)c2ccccc12)C(=O)NCc1cccs1	3	59*	-3	0	2777
CC(C)(C)C1CCc2onc(C(=O)NC3CCCC3)c2C1 (stereo not given)	-2	3	-6	-3	21049*

Screens as filed in PubChem BioAssay.
